This note sets out measurements from PubChem BioAssay AID615 (Sanford-Burnham Center for Chemical Genomics, 2007).

Among all 21,000 compounds or so, fewer than 10 were called active. These entries were drawn from the full list. Values without a mark were called inactive.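 The calls were made as follows: active = inhibition above 50% at the 20 µM single-dose screen; inactive = the rest.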

The target of the experiment is Alkaline phosphatase, tissue-nonspecific isozyme (Homo sapiens) (UniProt P05186). Nature of the experiment: human TNAP enzyme inhibitors, primary screen, biochemical, colorimetric, p-nitrophenol readout (AID 615).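 Also: 0% = DMSO only wells and 100% = 1 mM levamisole wells.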 The conditions noted are these: purified TNAP, pNPP hydrolysis, absorbance 405 nm; at 20 µM; active compounds read high.
Chain of Alkaline phosphatase, tissue-nonspecific isozyme (Homo sapiens) (P05186 whole entry, looked up): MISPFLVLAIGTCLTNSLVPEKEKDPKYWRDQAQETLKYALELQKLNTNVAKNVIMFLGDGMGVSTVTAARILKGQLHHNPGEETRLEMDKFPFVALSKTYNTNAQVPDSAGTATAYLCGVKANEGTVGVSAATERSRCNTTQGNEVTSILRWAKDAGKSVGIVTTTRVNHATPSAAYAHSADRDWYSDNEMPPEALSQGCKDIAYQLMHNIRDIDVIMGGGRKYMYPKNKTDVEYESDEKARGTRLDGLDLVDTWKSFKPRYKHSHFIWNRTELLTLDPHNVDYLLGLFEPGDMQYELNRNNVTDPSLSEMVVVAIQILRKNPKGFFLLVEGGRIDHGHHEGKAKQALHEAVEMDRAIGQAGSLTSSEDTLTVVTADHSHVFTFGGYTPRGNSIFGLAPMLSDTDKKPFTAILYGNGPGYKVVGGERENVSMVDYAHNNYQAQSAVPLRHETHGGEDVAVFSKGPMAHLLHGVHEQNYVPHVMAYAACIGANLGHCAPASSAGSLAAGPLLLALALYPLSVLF
In the case of `COc1ccc(CCNS(=O)(=O)c2ccc(F)cc2)cc1OC`, the inhibition (in general, the change of the read-out against control, counted positive when it falls) is 3.6%.

For the compound `Nc1nonc1-c1nc2ccccc2n1Cc1ccc(F)cc1`, the inhibition was -0.2%.

Consider `COCCCn1c2nc3ccccc3nc2c2c(=O)n(Cc3ccc(Cl)cc3)c(C)nc21`, for which the inhibition is 7.2%.

Consider `CN1CCN(C(=O)C2C3C=CC(C3)C2C(=O)O)CC1` (stereo unspecified), for which the inhibition is 3.6%. Turning to `CCCCC(=O)N1CC2(C)CN(C(=O)CCCC)CC(C)(C1)C2=O`, the inhibition was -3.1%. For `O=C(CSc1nnc(-c2cccs2)n1Cc1ccco1)c1ccc2c(c1)OCO2` the value was 1.9%. With `COc1ccc(/C(O)=C2/C(=O)C(=O)N(CCCN(C)C)C2c2ccccc2)cc1OC` (stereo unspecified) the figure was 2.9%. For `CCCCC(=O)Nc1ccc2c(c1)OCCO2` the value was -5.8%. As for `CC(=O)C1=C(O)C(=O)N(c2ccc(S(N)(=O)=O)cc2)C1c1ccccc1F` (stereo unspecified), the inhibition is 0.8%. With `CCOC(=O)c1c(-n2cnnn2)sc(C)c1C` the figure was 3.1%; with `Cn1c2c(c(=O)n(C)c1=O)CN(Cc1ccco1)CN2`, -1.5%; with `Cc1ccc(NC(=O)N2CCC(C(=O)NCc3ccc(F)cc3)CC2)cc1`, 6.4%. For `Cc1ccccc1C(=O)Nc1cccc(-c2nnc(SCC(=O)O)n2C)c1` the value was 1.1%. Turning to `Cc1ccc2[nH]c3c(c2c1)CN(C(=O)CN1CCN(c2ccccc2)CC1)CC3`, the inhibition is 2.7%. For `CC(=O)N(CN1C(=O)C2CC=CCC2C1=O)c1cccc(Cl)c1` (stereo unspecified) the value was 7.2%; for `COc1ccc(C2/C(=C(/O)c3ccccc3)C(=O)C(=O)N2c2ncccn2)cc1OC` (stereo unspecified), -1.7%; for `COc1ccc(C(CNC(=O)c2cccnc2SC)N2CCOCC2)cc1` (stereo unspecified), -2%. With `CCCCNc1nc2c(c(=O)[nH]c(=O)n2C)n1CCOc1ccccc1` the figure was 4.2%; with `CC(=O)c1cc(-c2ccccc2)[nH]c1N1CCCC1`, 0.8%. With `O=C(C1CCCO1)N1CCC(c2nc3ccccc3[nH]2)CC1` (stereo unspecified) the figure was 5.7%. In the case of `O=C1Nc2ccccc2C12Nc1ccccc1S2` (stereo unspecified), the inhibition is 2%. For `Cc1ccc(-c2c3c(=O)n(C)c(=O)n(C)c3cn2-c2ccccc2O)cc1` the value was 1.8%; for `Cc1ccccc1-n1c(SCC(=O)NCc2cccs2)nnc1-c1ccncc1`, -7.5%.

In the case of `CCc1nnc(NC(=O)c2c(O)c3c([nH]c2=O)CCCC3)s1`, the inhibition was 6.2%. For the compound `COc1ccccc1CNC(=O)C1CCN(S(C)(=O)=O)CC1`, the inhibition was 7.2%. For the compound `COc1ccc(NC(=O)c2c(C)oc3c2CCCC3)cc1`, the inhibition is 5.5%. As to `Cc1nc2nc(CSc3nc4ccccc4s3)cc(=O)n2[nH]1`, the inhibition was 1.3%. For `CCOC(=O)C1CCCCN1Cc1ccc(OC)c(OC)c1OC` (stereo unspecified) the value was 6.8%; for `CS(=O)(=O)N(CC(=O)N1CCN(Cc2ccc3c(c2)OCO3)CC1)c1ccc2c(c1)OCO2`, -15%; for `Cc1cc(C(=O)COC(=O)c2cccs2)c(C)n1-c1c(C)n(C)n(-c2ccccc2)c1=O`, 4.7%. Regarding `CCCOP(=O)(c1ccc(N(C)C)cc1)C(O)c1cc(OC)c(OC)c(OC)c1` (stereo unspecified), the inhibition was 12.9%. With `COc1ccc(CCNC(=O)CSc2nnc(-c3cccc(F)c3)o2)cc1OC` the figure was -1.5%. For `COc1ccc(CCN(C)CCN2C(=O)c3ccccc3C2=O)cc1OC` the value was -0.3%; for `Cc1ccc(C(=O)NC2CCN(C(=O)N3CCOCC3)CC2)cc1`, 7%. With `COc1ccc(N2CCN(C(c3cc4ccc(C)cc4[nH]c3=O)c3nnnn3C3CCCC3)CC2)cc1` (stereo unspecified) the figure was 14.6%; with `CCOC(=O)c1c(NC(=O)c2ccc(Br)o2)sc2c1CCCC2`, 1%. As for `Cc1cc(=O)[nH]c(SCC(N)=O)c1C#N`, the inhibition was -1.7%.

On to `O=C(c1ccc2c(c1)C(=O)N(c1ccc(Cl)cc1)C2=O)N1CCN(c2ccccn2)CC1`, for which the inhibition was 5.1%.

On to `CCOc1ccc2nc(NC(=O)CSc3nc4c(c(=O)n(C)c(=O)n4C)n3CC)sc2c1`, for which the inhibition is 4.9%. As to `CN(C)CCNC(=O)C(C(=O)c1ccccc1)n1ccccc1=O` (stereo unspecified), the inhibition is 1.2%.

`CCc1c(C)sc(NC(=O)OC)c1C(=O)N1CCOCC1`: the inhibition was 4.1%. For `O=C(O)CN1C(=O)CC(Cc2ccccc2)C1=O` (stereo unspecified) the value was 4.8%. For `CCNC(=O)N1CCNC(=O)C1CC(=O)Nc1ccc(C(=O)OCC)cc1` (stereo unspecified) the value was 4.4%; for `CCOC(=O)c1[nH]c2ccccc2c1N=C(C)N(CC)CC`, -0.8%; for `Cc1nn(Cc2ccccc2)c(Cl)c1C(=O)OC1CCOC1=O` (stereo unspecified), 3.6%. With `CCC1C(C#N)=C(SC)NC2=C1C(=O)CC(C)(C)C2` (stereo unspecified) the figure was -2.9%; with `COc1ccc(CC(=O)n2nc(-c3cccnc3)nc2N)cc1`, 6.9%; with `Cc1cccc(OCc2nnc(SCC(=O)N3CCN(C(=O)c4ccco4)CC3)n2C)c1C`, 0.2%. For `c1csc(CN2CCN(Cc3cccs3)C2c2cccs2)c1`, the inhibition is 5.5%.

Turning to `CCN1C(=O)/C(=C\N2CCN(c3cccc(Cl)c3)CC2)SC1=S`, the inhibition was 6.1%. For `COC(=O)[C@H](CCSC)NC(=O)Nc1ccc(OC)cc1` the value was 4.9%; for `C#CCN1CC(C)/C(=N/O)CC1C` (stereo unspecified), 2.4%.

Consider `CC(C)OC(=O)C(C#N)c1nc2ccccc2nc1N1CCN(Cc2ccc3c(c2)OCO3)CC1` (stereo unspecified), for which the inhibition is 0%. With `O=C(Nc1ncccn1)c1cccs1` the figure was 3.3%. For `CCCCCN(C(=O)NC(=O)Nc1ccccc1C)S(C)(=O)=O` the value was 0.7%.

Regarding `Cc1ccc(C(=O)Nc2nnc(-c3ccncc3)s2)o1`, the inhibition is -1.1%. For `O=C(c1cccs1)N1CCCC(c2nc(-c3ccc(F)cc3)no2)C1` (stereo unspecified) the value was 2.9%. `CCCc1cc(=O)oc2c(C)c(O)c(CN3CCCCC3)cc12`: the inhibition is 0.2%. With `COc1ccc2c3c(c(=O)oc2c1OCC(=O)C(C)(C)C)CCCC3` the figure was 3.6%. With `CCOC(=O)CSc1nnc(CNc2nc(-c3ccccc3)cs2)n1C` the figure was 5.4%; with `CCc1cc2c(=O)c(-c3ccon3)c(N)oc2cc1OC`, 5.4%.

With `Cc1ccnc(SCCn2c(Br)nc3c2c(=O)[nH]c(=O)n3C)n1`, the inhibition is 3%. With `O=C(Nc1cnn(Cc2ccc(Cl)cc2)c1)C1CCCC1` the figure was 9.7%; with `COc1cc(OC)cc(C(=O)NCCSCc2ccco2)c1`, 5.2%.

Take `CC1(N2CCOCC2)CC2(O)C(=[N+]1[O-])CCc1nonc12` (stereo unspecified): the inhibition was 9.3%. For `CC1CN(C2CCN(C(=O)COc3ccccc3)CC2)CC(C)O1` (stereo unspecified) the value was -2.1%; for `CC(C)c1nnc(NC(=O)C2CCCN2S(=O)(=O)c2ccc(Cl)cc2)s1` (stereo unspecified), 3.8%. For `O=C(CSc1nnc(Cc2ccccc2)n1-c1ccccc1)N1CCOCC1` the value was 0.4%; for `Cc1cccc(NC(=O)CSc2nnc(CCCCCNC(=O)OC(C)(C)C)o2)c1C`, -8.7%.

As for `COC(=O)c1ccc(NC(=O)CSc2nnc(-c3ccncc3)n2C)cc1`, the inhibition was 1.1%.

Regarding `O=C(O)C1CCCN1S(=O)(=O)c1ccc2c(c1)CCC2` (stereo unspecified), the inhibition is 0.7%.
